Results on 59 compounds are retold here after PubChem BioAssay AID1992 (Sanford-Burnham Center for Chemical Genomics, 2009).

SMILES strings stand for the structures. The campaign covered roughly 50,000 compounds. About 350 (0.7%) were called active. The sample as a whole holds a higher share of actives than the screen did. Values without a mark were called inactive. Cut-off read from the data, not from the text of the source: active = inhibition above about 60%; inactive = the rest.

Sequence of Dual specificity protein phosphatase 3 (Homo sapiens) (P51452 whole entry, looked up): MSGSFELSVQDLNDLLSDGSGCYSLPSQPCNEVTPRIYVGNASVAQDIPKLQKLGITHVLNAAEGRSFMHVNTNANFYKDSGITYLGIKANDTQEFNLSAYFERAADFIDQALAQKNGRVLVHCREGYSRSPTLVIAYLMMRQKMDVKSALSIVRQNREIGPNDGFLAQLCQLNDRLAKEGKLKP

This experiment has as its target Dual specificity protein phosphatase 3 (Homo sapiens) (UniProt P51452). In words: human DUSP3 activity blockers – biochemical, colorimetric, HTS, primary screen (AID 1992). Conditions: recombinant VHR phosphatase, colorimetric substrate read-out; at 20 µM; stronger effect = higher value.
For `CC1=C(C(=O)Nc2ccc(C)cc2)C(c2ccc([N+](=O)[O-])cc2)NC(=O)N1` (centres undefined), the inhibition was -6.8%. In the case of `Cc1cc(OCC(=O)Nc2cccnc2)ccc1Cl` it was -1.1%; in that of `COc1ccc(C=O)c2c(O)cccc12`, 2.1%; in that of `Cc1ncc(C[n+]2csc3ccccc32)c(N)n1`, 23.5%. For `CCOc1ccc(N2C(=O)NC(=O)/C(=C/c3ccc(-c4ccccc4[N+](=O)[O-])o3)C2=O)cc1`, the inhibition was 19%.

For `Cc1cc(Br)cc(/C=N/NC(=O)c2cncc(Br)c2)c1O`, the inhibition was -16.6%. To `COc1cccc(N2C(=O)C=CC2=O)c1` belongs 49.6%; to `COc1ccc(N2C(=O)c3cccc4cccc(c34)C2=O)cc1OC`, 7.9%; to `CCOC(=O)c1ccc(NC(=O)/C(C#N)=C2\NC(C)(C)Cc3ccccc32)cc1`, -14%. In the case of `CCOC(=O)C1=C(O)CSC1=Nc1ccc(F)cc1`, the inhibition is 104% (active). To `O=C(N/N=C/c1ccc(-c2cccc(Cl)c2)o1)c1cccnc1` belongs -17.2%. To `O=C(O)c1cc(-c2ccc(C=C3C(=O)c4ccccc4C3=O)o2)ccc1O` belongs 9.3%; to `CCOc1ccc(N2C(=O)S/C(=C\c3ccccc3OC)C2=O)cc1`, -12.5%. To `CC(=O)Nc1ccc(S(=O)(=O)Nc2cccc(-c3nc4ccccc4[nH]3)c2)cc1` belongs -3%; to `COc1ccccc1NC(=O)C1=C(C)Nc2sc(C#N)c(N)c2C1c1ccco1` (centres undefined), 4.4%.

Consider `C=CCN1C(=O)/C(=C\c2cc(OC)c(O)c([N+](=O)[O-])c2)C(=O)NC1=S`, for which the inhibition is 3.8%.

As for `CCn1c(=O)c(C(=O)Nc2ccccc2Br)c(O)c2ccccc21`, the inhibition is -20.9%. With `CC(=O)N(C1=C(Cl)C(=O)c2ccccc2C1=O)c1cccc(Br)c1`, the inhibition was 84.5% (active).

As for `O=C(Nc1cc(Cl)cc(Cl)c1)C1COc2ccccc2O1` (centres undefined), the inhibition is -3%.

Regarding `Nc1nnc(SCC(=O)NCc2ccccc2)s1`, the inhibition was -7%. In the case of `Cc1cc(C=C2C(=O)NC(=S)NC2=O)c(C)n1-c1ccc(F)cc1` it was 0.6%; in that of `COC(=O)C(=C/C=C/N(C)C)C(=O)OC`, -1.7%; in that of `COc1ccc(/C=N/NC(=O)C2CC2)c(OC)c1OC`, -32.4%. Regarding `COC(=O)Cn1cc(/C=C2\C(=O)NC(=O)N(c3cc(C)cc(C)c3)C2=O)c2ccccc21`, the inhibition is -5.9%. For `COc1ccccc1C1CC(c2ccc(F)cc2)=NN1c1ccccc1` (centres undefined), the inhibition is -3.2%. For the compound `CCOC(=O)CCCN1C(=O)/C(=C/c2ccccc2)SC1=S`, the inhibition is -3.8%. In the case of `CCOC(=O)c1c(NC(=O)c2ccccc2OC)sc(C(=O)Nc2ccccc2F)c1C` it was -11.7%; in that of `CCCOC(=O)c1ccc(N=Cc2ccc([N+](=O)[O-])cc2)cc1`, 3.4%; in that of `Cc1ccc(C)c(OCc2nnc(NC(=O)c3ccccc3)s2)c1`, 5.1%. To `CC(C)(C)c1cc(N2C(=O)C(=O)/C(=C(\O)c3ccccc3)C2c2cccc([N+](=O)[O-])c2)no1` (centres undefined) belongs 10.1%; to `Cc1onc(-c2c(Cl)cccc2Cl)c1C(=O)Nc1sc2c(c1C(N)=O)CCCC2`, -46.5%. To `Nc1nnc(CCC(=O)c2ccccc2)s1` belongs 78.1% (active).

For the compound `COc1ccccc1-n1c(=S)[nH]c2ccccc2c1=O`, the inhibition was 5.2%.

For `Cc1cc(NC(=O)C2CCCCC2)cc(C)c1O`, the inhibition was -10.1%. In the case of `CC1=NN(c2ccc(S(N)(=O)=O)cc2)C(=O)/C1=C\c1ccc(-c2ccc(C(=O)OC(C)C)cc2)o1` it was -1.6%; in that of `O=C1C2C(C(=O)N1/N=C/C=C/c1ccccc1)C1C=CC2C12CC2` (centres undefined), -11.9%; in that of `Cc1cc2c(cc1C)NC(CC(=O)Nc1ccccc1C(F)(F)F)C(=O)N2` (centres undefined), -0.3%.

For `CCOC(=O)c1ccccc1N/C=C(\C#N)C(=O)NCc1ccccc1`, the inhibition was -12%.

Regarding `Cc1[nH]n(-c2ccc(Cl)cc2)c(=O)c1/C=N/NC(=O)c1ccccc1[N+](=O)[O-]`, the inhibition is -37.1%.

With `CC12CCC(CC1=O)C(C)(C)N2` (centres undefined), the inhibition is -18.3%.

Consider `COc1ccc(CN=CC2=C(O)CC(c3ccccc3)CC2=O)cc1` (centres undefined), for which the inhibition is 15.4%. Regarding `O=C(NCCCn1ccnc1)c1cc2c(ccc3ccccc32)oc1=O`, the inhibition is -14.2%. To `C/C(=N\NC(=O)c1cccc(Cl)c1)c1ccccc1O` belongs -3.8%; to `COc1ccc(C(=O)Nc2ccc3nn(-c4ccc(C)c(Cl)c4)nc3c2)cc1[N+](=O)[O-]`, -21.1%.

As for `CCOC(=O)C1=C(O)CSC1=Nc1cccc(Cl)c1`, the inhibition was -1.6%. To `Cc1ccc(N2C(=O)/C(=C/N3CCOCC3)c3ccccc3C2=O)cc1` belongs 13.6%.

For `Cc1cc(C)cc(OCCCCNC(C)(C)C)c1`, the inhibition is -33.4%. Turning to `CCc1cccc(CC)c1NC(=O)c1ccccc1OC`, the inhibition was 2.4%. With `CCCCCOC(=O)CSc1nnc(-c2ccccc2Cl)o1`, the inhibition was -27.4%. For the compound `COc1ccc(C(=O)/C=C/Nc2cccc(Cl)c2Cl)cc1`, the inhibition was 3.3%. `Cc1ccc(/C=C2/C=C(c3ccccc3)OC2=O)o1`: the inhibition is 74.2% (active). Take `Cc1ccc(/C=N/c2nc3ccc(Br)cc3s2)c(O)c1`: the inhibition is -5%.

As to `O=C1S/C(=C/c2ccc(-c3ccc(Cl)cc3Cl)o2)C(=O)N1c1ccccc1`, the inhibition was -7.5%. In the case of `COC(=O)C1=C(C)N=c2s/c(=C\c3cc(OC)c(OC)cc3[N+](=O)[O-])c(=O)n2C1c1ccccc1` (centres undefined) it was -6%; in that of `O=c1[nH]c(=S)n(-c2cccc(Cl)c2)c(O)c1/C=C1/C=CC=N1`, 87.4% (active). To `CCc1ccc(NC(=O)C(=O)NCCN2CCOCC2)cc1` belongs 12.8%; to `O=[N+]([O-])c1ccc(OCC(O)Cn2cnc3ccccc32)cc1` (centres undefined), 39%; to `COc1ccc(C2=C/C(=C/c3cccc(OC)c3OC(C)=O)C(=O)O2)cc1`, 2.4%. To `CC(=O)N1c2ccc3ccccc3c2C2C=CCC2C1c1ccc(F)cc1` (centres undefined) belongs -6.5%.

As a reminder, the inhibition is the drop in the measured response relative to a control, in per cent.
